The list is not random: actives were taken first. Their share in the collection is about 2.9%.
A3A deaminase – inhibitors of human APOBEC3A DNA deaminase. P31941. recombinant A3A, FAM/TAMRA ssDNA deamination fluorescence. inhibition, % at 20 µM. hit rate 0.41% among 330,000. AID 493011;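 active = at least 40% inhibition at 20 µM here, with at most 30% in a related deaminase screen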;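 note: plate controls were A3A with DMSO for no effect and wells lacking A3A enzyme for full effect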
A3G deaminase – blocks human APOBEC3G single-stranded DNA deamination; inhibition, % at 20 µM; Q9HC16; recombinant A3G, ssDNA deamination FAM/TAMRA fluorescence; AID 493012; hit rate 0.28% among 330,000;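 active = inhibition of at least 40% at 20 µM, with no more than 30% in the related APOBEC3A deaminase screen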;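 note: plate controls were DMSO wells with A3G for no effect and wells lacking A3G enzyme for full effect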
Target sequence (Q9HC16 whole entry, looked up): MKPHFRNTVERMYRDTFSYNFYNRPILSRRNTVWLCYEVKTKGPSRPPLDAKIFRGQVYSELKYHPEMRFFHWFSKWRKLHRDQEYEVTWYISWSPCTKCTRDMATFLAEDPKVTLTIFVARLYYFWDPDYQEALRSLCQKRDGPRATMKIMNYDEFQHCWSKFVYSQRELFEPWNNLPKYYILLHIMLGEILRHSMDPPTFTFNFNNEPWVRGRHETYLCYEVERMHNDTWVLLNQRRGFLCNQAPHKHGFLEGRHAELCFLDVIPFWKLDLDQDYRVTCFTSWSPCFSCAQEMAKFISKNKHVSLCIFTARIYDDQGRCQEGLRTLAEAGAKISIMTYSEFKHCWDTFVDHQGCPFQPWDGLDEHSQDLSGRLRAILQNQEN
Cardio protect – modulators protecting cardiomyocytes from myocardial damage. H9c2 cardiomyocytes, H2O2 injury protection, ATPLite, 2 h. protection from H2O2 cell death, % at 20 µM. hit rate 0.63% among 360,000;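 active = compounds giving at least 50% protection of heart cells from peroxide-induced death in the single-dose screen, raw or plate-pattern-corrected value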;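 note: 0% = DMSO wells with peroxide and 100% = DMSO wells without peroxide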
PfG6PD inh – PfG6PD (Plasmodium falciparum) enzyme inhibition | PfGluPho enzyme, NADPH resazurin-diaphorase fluorescence | inhibition, % at 20 µM | hit rate 0.78% among 350,000 | AID 504690;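 active = inhibition reaching at least a set limit at 20 µM in the primary screen, cut at about 59% in these data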;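 note: 0% = DMSO wells with substrate and 100% = DMSO wells lacking glucose-6-phosphate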
NadD inh – inhibitors of Staphylococcus aureus NadD; AID 602399; inhibition, % at 20 µM; hit rate 0.78% among 360,000; purified NadD enzyme, colorimetric absorbance read-out; in the data active = inhibition above about 26%
H9c2 TAG inh – reduces triacylglycerol accumulation in H9c2 cells. AID 651582. inhibition, % at 12.5 µM. Nile Red lipid (TAG) fluorescence; cells loaded with 200 µM oleic acid. hit rate 0.66% among 230,000;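 active = pattern-corrected inhibition of lipid staining of at least 50% with the nuclear-stain viability signal not falling by more than 50%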;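 note: 0% = DMSO wells and 100% = triacsin C control wells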
A3G conf – confirmation of human APOBEC3G DNA deaminase inhibitors | recombinant A3G ssDNA deaminase, UDG/FAM-TAMRA fluorescence | shares compounds with A3G deaminase | hit rate 72% among 890 | inhibition, % at 20 µM;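 active = inhibition reaching a set limit in any replicate at 20 µM, the limit being 80% of the first screen's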
UDG ctr A3G – inhibits E. coli UDG, flagging false APOBEC3G inhibitors; shares compounds with A3G deaminase; UDG counterscreen, FAM/TAMRA oligo fluorescence; inhibition, % at 20 µM; 710 tested, under 10 active; AID 504715;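 active = compounds giving 40% or more inhibition at 20 µM in any one of the three replicates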;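 note: plate controls were DMSO wells with UDG and oligo for no effect and DMSO wells lacking both for full effect; inhibitors lower the FAM signal released by uracil excision and alkaline cleavage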
Target sequence (P12295 whole entry, looked up): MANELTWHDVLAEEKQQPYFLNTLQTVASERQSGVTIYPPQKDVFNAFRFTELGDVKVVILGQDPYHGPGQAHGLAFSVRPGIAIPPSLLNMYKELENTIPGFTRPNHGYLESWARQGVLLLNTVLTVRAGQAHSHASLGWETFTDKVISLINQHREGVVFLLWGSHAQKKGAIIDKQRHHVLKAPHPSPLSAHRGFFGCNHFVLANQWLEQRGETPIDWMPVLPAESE
Active calls of the source: *; / = no result given; ! = not active in a repeat.

SMILES	A3A deaminase	A3G deaminase	Cardio protect	PfG6PD inh	NadD inh	H9c2 TAG inh	A3G conf	UDG ctr A3G
CCc1ccc(CCC(=O)N2CCN(S(=O)(=O)c3ccc(Br)cc3)CC2)cc1	/	/	0	12	-10	0	/	/
CN(C)C(=O)CN1C(=O)NC2(CCCc3ccccc32)C1=O (stereo not drawn)	1	-2	3	-8	-6	5	/	/
S=C(N/N=C/c1cccc2ccccc12)Nc1cccc(Cl)c1	0	9	2	9	-1	1	/	/
COc1ccc(CCN(C)C(=O)c2c(C)noc2C)cc1OC	1	-1	-4	-2	5	14	/	/
Cc1ncc(CO)c2c1Oc1nc(-c3ccccc3)nc(SCC(=O)N3CCOCC3)c1C2	-6	-10	33	23	-1	/	/	/
OCc1cccnc1	-2	-4	/	/	/	/	/	/
O=C(CC1SC(N2CCCCC2)=NC1=O)Nc1cccc(C(=O)NCc2ccc(F)cc2)c1 (stereo not drawn)	0	-11	2	-5	-6	1	/	/
Oc1ccc(C(=S)N2CCN(c3cccc(Cl)c3)CC2)cc1	4	40*	-20	37	1	24	41*	-2
S=c1nc(-c2ccccc2)n(-c2ccccc2)[nH]1	-6	48*	-1	33	-2	/	87*	-2
CC1(C)Cc2c(sc3ncn4c(=S)[nH]nc4c23)CO1	0	42*	2	49	-2	-8	74*	-3
CCCNC(=O)Nc1ccsc1C(=O)OC	-3	-7	4	-1	3	/	/	/
CC(O)CC(C(=O)NNc1ccccc1)C(=O)NNc1ccccc1 (stereo not drawn)	-2	44*	-4	-11	-1	2	1	-3
O=C(Nc1ccc(S(=O)(=O)N2CCCC2)cc1)c1cc(F)c(F)cc1Cl	-2	-5	-1	-3	-6	-6	/	/
O=C1CCC(C(=O)Nc2cccc(S(=O)(=O)Nc3ccccc3F)c2)=NN1	5	73*	-1	92*	6	-1	63*	3
O=[N+]([O-])c1ccccc1/C=N/n1c(-c2ccccc2)n[nH]c1=S	-10	51*	-9	47	-1	/	81*	-5
COc1ccc(/C=N/n2c(-c3n[nH]c4c3CCC4)n[nH]c2=S)cc1	-8	40*	-4	29	7	-3	74*	-2
O=c1[nH]cnc2c1c(-c1ccccc1)cn2-c1ccccc1	-3	-2	-3	10	-1	/	/	/
Cc1c(N2C(=O)/C(=C\c3ccccc3O)SC2=S)c(=O)n(-c2ccccc2)n1C	-2	56*	6	40	10	12	75*	-1
C=C(C)C(=O)Nc1cccc(C2=NOC3(C2)C[C@@H](C(N)=O)N(C(=O)CCCCC)C3)c1 (stereo partly drawn)	22	86*	/	28	/	/	94*	-3
COc1ccc(/C=N/n2c(-c3n[nH]c4c3CCC4)n[nH]c2=S)c(OC)c1OC	-5	49*	2	33	2	-36	82*	-3
COC(=O)c1c(NS(=O)(=O)c2ccc3ccccc3c2)sc2c1CCCC2	3	1	-4	-28	8	/	/	/
Cc1ccc(OC(=O)c2sc(Cl)nc2C)cc1C	0	54*	-3	-6	-6	/	-1	-1
CCn1nc(C(=O)NC2=NCCS2)c2ccccc2c1=O	-1	0	15	12	1	-10	/	/
CCCCOC(=O)c1sc2nc(N3CCOCC3)c3c(c2c1N)CC(C)(C)OC3	1	-6	-6	-9	3	17	/	/
COc1cc2nc(CN3CCC(C(O)(c4ccccc4)c4ccccc4)CC3)[nH]c(=O)c2cc1OC	2	-11	19	-11	-8	12	/	/
SMILES	A3A deaminase	A3G deaminase	Cardio protect	PfG6PD inh	NadD inh	H9c2 TAG inh	A3G conf	UDG ctr A3G
COC(=O)C1=C(C)NC(=S)NC1c1ccc(OCC(=O)N2CCCCC2)c(OC)c1 (stereo not drawn)	-4	-10	6	5	-2	7	/	/
Cc1cc(C)n(CCc2nc(-c3ccc(C)o3)cs2)n1	2	47*	-29	28	0	-8	40*	/
CCOC(=O)c1cc(-c2csc(N/N=C/c3ccccc3Cl)n2)on1	5	-4	-1	-24	5	9	/	/
CCOC(=O)c1c(S(=O)(=O)N2CCC(C)CC2)c(C)n(C)c1C	-2	0	-2	-13	3	/	/	/
S=c1[nH]nc(C2CCCCC2)n1/N=C/c1ccncc1	-3	48*	-3	24	1	/	68*	-4
CCCN(CCC)CCCNC(=O)C1CCC(CNS(=O)(=O)c2cccc3nsnc23)CC1 (stereo not drawn)	-5	-5	-5	9	-3	/	/	/
CCOC(=O)C1(Cc2ccccc2C)CCCN(Cc2ccc(NC(C)=O)cc2)C1 (stereo not drawn)	0	-5	26	7	-1	-4	/	/
CCn1ncc(/C=N\NC(=O)c2ccc3c(c2)c(C)c(C)n3Cc2ccccc2)c1C	-3	70*	-4	-16	11	-18	0	-4
CCOC(=O)C1=C(C)N(c2ccccc2)C(=O)/C1=C\c1ccc(O)c(OC)c1	5	66*	-1	34	-6	-6	3	/
CCn1c(=Nc2ccc(N3CCOCC3)cc2)ccc2ccccc21	-3	-4	0	20	-4	-41	/	/
S=c1[nH]c(-c2ccccc2)cn1/N=C/c1ccncc1	-17	56*	-2	53	2	5	71*	0
O=c1cc(N=Nc2ccc(Cl)cc2)[nH]c(=O)[nH]1	/	/	-22	7	-4	/	/	/
COc1ccc(OC)c(/C=N/n2c(-c3n[nH]c4c3CCC4)n[nH]c2=S)c1	-6	42*	-5	56	9	6	83*	-2
N=C1S/C(=C\c2ccc(-c3ccccc3C(=O)O)o2)C(=O)N1c1ccc2c(c1)OCO2	/	/	0	1	12	/	/	/
COc1cccc(C2CC(=O)N3CN(c4ccccc4F)CSC3=C2C#N)c1 (stereo not drawn)	-2	57*	1	83*	-2	30	31*	-2
O=C(NC1CCCCCC1)c1ccc[nH]c1=S	-1	55*	4	34	-3	4	66*	0
Cc1ccc(S(=O)(=O)N2CCCC(C(=O)NCCc3ccc(Cl)cc3)C2)cc1 (stereo not drawn)	/	/	2	9	-2	11	/	/
COc1ccc(OC)c(S(=O)(=O)Nc2ccc(-c3ccc4nnc(C)n4n3)cc2)c1	-3	-7	6	13	-1	11	/	/
O=C(Nc1ccc(Cl)cc1Cl)c1cccc(N2C(=O)C=CC2=O)c1	8	53*	-19	113*	22	-5	59*	-3
CCN(CCCNC(=O)CN1C(=O)COc2ccc(S(=O)(=O)N3CCC(C)CC3)cc21)Cc1ccccc1	-5	-1	-3	0	-7	/	/	/
